Hit rate of the full screen: of about 300,000 compounds, about 2,500 (0.83%) were called active. Many of the other results were omitted from the sample, so actives are more common in it than they were. A number with no mark means an inactive call.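 How the source made its calls: active means inhibition above the mean of all tested compounds plus 3 SD, set per screening campaign (cut at about 24% in these data); inactive means the rest.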
What follows are compounds tested on tRNA 2'-phosphotransferase TPT1 (Candida albicans SC5314) (assay: Candida albicans TPT1 enzyme inhibitors, primary screen, biochemical, fluorescence polarization (AID 1962;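 further: plate controls were DMSO alone for no effect and ferristatin control at 100 nM for full effect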)). Conditions: recombinant caTPT1, FP RNA substrate dephosphorylation; at 5 µM; stronger effect = higher value.

**Q.** How did the inhibition turn out when `Cc1cccc(NC(=O)c2cccc(S(=O)(=O)N3CCCC3)c2)n1` was run?
**A.** -1.41%

**Q.** With `CC(C)(C)c1ccc(/C=C2\Oc3c(ccc(O)c3CN3CCN(CCO)CC3)C2=O)cc1` as the compound, how does the inhibition read?
**A.** 33.2% (active)

**Q.** For `Cc1ccc(Cc2nnc(SCC(=O)Nc3ccccc3C)[nH]c2=O)cc1`, which inhibition is on record?
**A.** 1.69%

**Q.** `CCCCCCc1ccc(O)cc1O` was tested. Which inhibition did it give?
**A.** 2.21%

**Q.** How did the inhibition turn out when `COc1cc(C(=O)N2CCN(C)CC2)cc(OC)c1OC` was run?
**A.** 1.91%

**Q.** With `N#CC1=C(N)Oc2c(ccc3cccnc23)C1c1ccncc1` (configuration not stated) as the compound, how does the inhibition read?
**A.** 0.31%

**Q.** Which inhibition does the source give for `CCn1cc(C(=O)NC2CCCCCC2)c(=O)c2cc(S(=O)(=O)N3CCCCC3)ccc21` here?
**A.** -2.73%

**Q.** `NC(=O)c1c(Nc2nc3c(F)cccc3s2)sc2c1CCCC2` was tested. Which inhibition did it give?
**A.** 85.5% (active)

**Q.** How did the inhibition turn out when `Cc1ccccc1OC/C(O)=C(\C#N)c1nc2ccccc2[nH]1` was run?
**A.** 2.58%

**Q.** Which inhibition does the source give for `Cc1ccc(Nc2nc(Cl)c(C=O)s2)cc1` here?
**A.** 54.2% (active)

**Q.** `C#CCOCCOCCOCCNc1nc(N2CCN(C(=O)CCCCCCCCCCNC(=O)[C@H](CCCCN)n3cc(C)nn3)CC2)nc(N2CCN(C(=O)CCCCCCCCCCNC(=O)[C@H](CO)n3cc(CCCSC)nn3)CC2)n1` was tested. Which inhibition did it give?
**A.** 0.52%

**Q.** Which inhibition does the source give for `COc1ccc(/C=C(\C#N)c2c[nH]c3ccccc23)cc1` here?
**A.** 0.42%

**Q.** How did the inhibition turn out when `C/C(=C/C(=O)N1CCN(C)CC1)C(=O)O` was run?
**A.** 3.89%

**Q.** `N#CC(C#N)=CN=c1ccn(Cc2ccc(Cl)cc2Cl)cc1` was tested. Which inhibition did it give?
**A.** 0.38%

**Q.** With `Cc1cc(-c2ccc(S(=O)(=O)N3CCc4ccccc4C3)s2)on1` as the compound, how does the inhibition read?
**A.** -0.99%

**Q.** With `COC(=O)c1cc(S(=O)(=O)NCC2CCN(Cc3ccc(Cl)cc3)CC2)cn1C` as the compound, how does the inhibition read?
**A.** -1.04%

**Q.** How did the inhibition turn out when `Nc1nonc1-n1nnc(C(=O)N/N=C/c2ccccc2O)c1CN1CCCC1` was run?
**A.** -0.45%

**Q.** With `Cc1cc(Br)ccc1SCC(=O)OCC(=O)NCc1ccc2c(c1)OCO2` as the compound, how does the inhibition read?
**A.** -0.18%

**Q.** With `CCN1CCN(C(=O)Cn2nc(C)n3c(cc4c(OC)cccc43)c2=O)CC1` as the compound, how does the inhibition read?
**A.** 1.92%

**Q.** With `COc1ccc(C(C(=O)NC2CCCCC2)N(C(=O)Cc2c[nH]c3ccccc23)c2ccccc2)cc1OC` (configuration not stated) as the compound, how does the inhibition read?
**A.** 4.78%

**Q.** For `N#C/C(=C\c1ccc(-c2cccc([N+](=O)[O-])c2)o1)C(=O)NCCN1CCOCC1`, which inhibition is on record?
**A.** 0.6%

**Q.** For `COc1ccc2c(c1)[C@H]1[C@H](CO2)[C@H](c2ccccc2)[C@]2(C)C(=O)Nc3cc(F)c(F)cc3C(=O)N12`, which inhibition is on record?
**A.** -1.54%

**Q.** For `COCCn1cnc2c1c(=O)n(CC(=O)NN)c(=O)n2Cc1ccccc1`, which inhibition is on record?
**A.** -3.43%

**Q.** With `N#C/C(=C/c1ccc(N2CCCCC2)o1)C(=O)NCCc1c[nH]c2ccccc12` as the compound, how does the inhibition read?
**A.** 178% (active)

**Q.** With `N#C/C(=C\c1ccc(N2CCOCC2)o1)C(=O)N1CCOCC1` as the compound, how does the inhibition read?
**A.** 153% (active)

**Q.** How did the inhibition turn out when `Cc1ccn2c(c1)nc(=O)c1cc(S(=O)(=O)N3CCC(C)CC3)ccc12` was run?
**A.** 0.45%

**Q.** For `CCOC(=O)c1ccccc1CN1C(=O)c2ccccc2S1(=O)=O`, which inhibition is on record?
**A.** -6.64%

**Q.** For `CCOc1cc(NC(=O)c2ccccc2C(=O)O)c(OCC)cc1NC(=O)c1ccccc1F`, which inhibition is on record?
**A.** 2.36%

**Q.** With `CN(C)C(=O)N=NC(=O)N(C)C` as the compound, how does the inhibition read?
**A.** -3.37%

**Q.** How did the inhibition turn out when `Cc1ccc(Cl)c(NC(=O)CN(C)CC(=O)Nc2ccc(F)c(F)c2F)c1Cl` was run?
**A.** 2.01%

**Q.** `COc1ccc(C2=NOC3(CC(=O)N(c4ccc(Cl)cc4)C3=O)C2)c(OC)c1` (configuration not stated) was tested. Which inhibition did it give?
**A.** -4.26%

**Q.** `O=C1NC(=O)C2C1C(c1ccc([N+](=O)[O-])cc1)=NN2Cc1ccccc1` (configuration not stated) was tested. Which inhibition did it give?
**A.** 32.4% (active)

**Q.** How did the inhibition turn out when `O=C(CNc1ccc(F)cc1F)NC(=O)NCc1ccco1` was run?
**A.** -0.97%

**Q.** How did the inhibition turn out when `CC1CCN(C(=O)c2ccc3c(=O)n4c(nc3c2)CCCCC4)CC1` was run?
**A.** -0.96%

**Q.** Which inhibition does the source give for `Cc1nc2ccccc2nc1N/N=C/c1ccc(O)cc1O` here?
**A.** 1.81%

**Q.** How did the inhibition turn out when `Cn1cc(CN2CCCCC2c2ccccn2)c(-c2ccc3c(c2)OCCO3)n1` (configuration not stated) was run?
**A.** -1.42%

**Q.** With `CC(C)CN1CCNC(=O)C1CC(=O)N(C)CC1CCOCC1` (configuration not stated) as the compound, how does the inhibition read?
**A.** -5.14%

**Q.** `COc1cc2c(cc1O)[C@H](Cc1ccc(Oc3cc(C[C@@H]4NCCc5cc(OC)c(O)cc54)ccc3O)cc1)NCC2` was tested. Which inhibition did it give?
**A.** 30% (active)

**Q.** How did the inhibition turn out when `Cc1cccc(NC(=O)c2ccc(COc3ccccc3[N+](=O)[O-])o2)n1` was run?
**A.** 31.1% (active)

**Q.** Which inhibition does the source give for `COc1ccc(C(=O)N/N=c2\oc3ccccc3cc2C(N)=O)cc1` here?
**A.** 4.71%

**Q.** Which inhibition does the source give for `O=C(CNC(=O)c1ccc(F)cc1)c1ccccc1` here?
**A.** 5.07%

**Q.** How did the inhibition turn out when `CC(=O)Nc1ccc(/C=C/C(=O)c2ccccc2)cc1` was run?
**A.** 15.6%

**Q.** With `CCN1C(=O)/C(=c2\s/c(=C3\Sc4ccccc4N3C)c(=O)n2C)N(C)C1=S` as the compound, how does the inhibition read?
**A.** -1.53%

**Q.** Which inhibition does the source give for `CC1=NN(c2ccccc2)C(=O)C1C(=O)c1ccc([N+](=O)[O-])cc1` (configuration not stated) here?
**A.** 0.3%

**Q.** With `COc1ccc(/C=C(/NC(=O)c2ccc(C)cc2)c2nc3ccccc3[nH]2)cc1OC` as the compound, how does the inhibition read?
**A.** -0.67%

**Q.** How did the inhibition turn out when `CCOC(=O)c1cc(NC(=O)c2cccnc2)ccn1` was run?
**A.** -2.33%

**Q.** `COc1ccc(N=C(C)c2sc3ccccc3c2O)cc1` was tested. Which inhibition did it give?
**A.** 63.5% (active)

**Q.** How did the inhibition turn out when `O=C(Nc1ccccc1Cl)/C(Cl)=C(\Cl)S(=O)c1ccccc1` (configuration not stated) was run?
**A.** -2.57%

**Q.** `CC(C)OCCCNc1nc2c(c(=O)n(Cc3ccccc3F)c(=O)n2C)n1C` was tested. Which inhibition did it give?
**A.** 2.3%

**Q.** How did the inhibition turn out when `COc1ccc(C(CCN(Cc2ccc(OC)c(OC)c2)C(=O)CCl)c2ccccc2)cc1` (configuration not stated) was run?
**A.** 2.12%

**Q.** With `O=C1Nc2cc(C(=O)N3CCN(c4ccc(F)cc4)CC3)ccc2NC1CSCc1cccc(F)c1` (configuration not stated) as the compound, how does the inhibition read?
**A.** 134% (active)

**Q.** With `O=[N+]([O-])c1ccc(N/N=C/c2ccccc2)cc1` as the compound, how does the inhibition read?
**A.** 28.2% (active)

**Q.** For `O=C1CN(C(=O)c2ccccc2F)C(c2ccc(F)cc2)c2cc(F)ccc2N1` (configuration not stated), which inhibition is on record?
**A.** 0.25%

**Q.** With `CCOC(=O)c1cc2c(=O)[nH]c(C(Cl)(Cl)Cl)nc2o1` as the compound, how does the inhibition read?
**A.** 1.15%

**Q.** For `Cc1ccc(N2CCN(c3ccc([N+](=O)[O-])cn3)CC2)c(C)c1`, which inhibition is on record?
**A.** -2.01%

**Q.** `O=C(c1cc(C(=O)N2CCN(c3ccc(F)cc3)CC2)cc([N+](=O)[O-])c1)N1CCN(c2ccc(F)cc2)CC1` was tested. Which inhibition did it give?
**A.** -4.38%

**Q.** With `NS(=O)(=O)c1ccc(NC(=S)NNC(=O)c2cccs2)cc1` as the compound, how does the inhibition read?
**A.** -0.11%

Reference: PubChem BioAssay AID1962 (The Scripps Research Institute Molecular Screening Center, 2009)
